# From PMC7862700, “An all-to-all approach to the identification of sequence-specific readers for epigenetic DNA modifications on cytosine”
# How the values were obtained:
# Assay in all cases: DAPPL (digital affinity profiling via proximity ligation, sequencing); 10 mM Tris-HCl pH 7.5, 50 mM NaCl, 1 mM DTT, 4% glycerol, room temperature, 30 min; GST-TFs on glutathione beads, 16-mer random dsDNA library, 0.1% formaldehyde crosslink after washing; high values mean tight binding
# Conditions in all cases: protein: recombinant; tags: N-terminal GST; dsDNA, one strand shown
# FLI1 = target: T1, FLI1 (Homo sapiens, UniProt Q01543 1-452)
# T1 sequence: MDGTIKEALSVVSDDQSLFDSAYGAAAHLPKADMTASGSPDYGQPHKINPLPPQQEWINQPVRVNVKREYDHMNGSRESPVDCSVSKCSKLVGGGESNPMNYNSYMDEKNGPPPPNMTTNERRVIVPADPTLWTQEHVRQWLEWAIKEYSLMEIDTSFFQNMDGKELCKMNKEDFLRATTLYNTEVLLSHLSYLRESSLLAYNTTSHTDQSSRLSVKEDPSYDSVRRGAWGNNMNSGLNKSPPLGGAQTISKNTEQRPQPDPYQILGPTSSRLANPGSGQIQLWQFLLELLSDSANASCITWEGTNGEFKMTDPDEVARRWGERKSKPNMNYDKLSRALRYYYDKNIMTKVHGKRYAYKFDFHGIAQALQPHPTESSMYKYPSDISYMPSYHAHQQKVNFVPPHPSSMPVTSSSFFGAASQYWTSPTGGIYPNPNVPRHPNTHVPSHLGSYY
# Summary of the method: (§1)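 A tag-only sample was pooled with DNA-barcoded human transcription factors that had been expressed in yeast as GST fusions and captured on glutathione beads. The pools were incubated for 30 min at room temperature with 200 nmole of a random double-stranded 16-mer DNA library in Tris/NaCl/DTT/glycerol buffer, then washed, crosslinked with 0.1% formaldehyde, proximity-ligated (BsaI/T4 ligase, 1 h, 37 °C), PCR-amplified and sequenced on an Illumina NextSeq500. Binding signal is each hexamer's read frequency for a factor divided by its frequency for the tag-only sample.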
# ELK1 = target: T2, ELK1 (Homo sapiens, UniProt P19419 1-428)
# T2 sequence: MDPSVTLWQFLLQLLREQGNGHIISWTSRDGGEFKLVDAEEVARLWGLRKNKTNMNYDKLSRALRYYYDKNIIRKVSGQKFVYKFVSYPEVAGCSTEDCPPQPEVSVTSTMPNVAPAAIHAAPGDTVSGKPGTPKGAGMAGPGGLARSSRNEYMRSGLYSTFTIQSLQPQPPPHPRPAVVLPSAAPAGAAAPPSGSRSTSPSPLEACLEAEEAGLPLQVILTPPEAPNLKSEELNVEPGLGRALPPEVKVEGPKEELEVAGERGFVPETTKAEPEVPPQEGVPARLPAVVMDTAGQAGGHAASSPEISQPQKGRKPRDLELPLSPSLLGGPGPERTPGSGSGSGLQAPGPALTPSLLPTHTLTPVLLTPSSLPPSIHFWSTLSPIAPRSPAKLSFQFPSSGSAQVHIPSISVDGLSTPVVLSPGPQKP
# Summary of the method: as §1
# GABPA = target: T3, GABPA (Homo sapiens, UniProt Q06546 1-454)
# T3 sequence: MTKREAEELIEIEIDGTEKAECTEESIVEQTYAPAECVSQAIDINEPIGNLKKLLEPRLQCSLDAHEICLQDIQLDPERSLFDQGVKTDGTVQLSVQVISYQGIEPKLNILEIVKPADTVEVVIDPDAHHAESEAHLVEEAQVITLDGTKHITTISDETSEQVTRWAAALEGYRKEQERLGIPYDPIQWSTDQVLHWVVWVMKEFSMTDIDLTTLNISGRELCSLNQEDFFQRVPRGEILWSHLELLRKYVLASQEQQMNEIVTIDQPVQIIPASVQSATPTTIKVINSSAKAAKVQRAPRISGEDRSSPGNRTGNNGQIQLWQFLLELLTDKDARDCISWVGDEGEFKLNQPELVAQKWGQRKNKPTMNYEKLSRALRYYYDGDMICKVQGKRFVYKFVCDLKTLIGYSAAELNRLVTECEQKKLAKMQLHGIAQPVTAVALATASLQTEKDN
# Summary of the method: as §1
# ERG = target: T4, ERG (Homo sapiens, UniProt P11308 1-479)
# T4 sequence: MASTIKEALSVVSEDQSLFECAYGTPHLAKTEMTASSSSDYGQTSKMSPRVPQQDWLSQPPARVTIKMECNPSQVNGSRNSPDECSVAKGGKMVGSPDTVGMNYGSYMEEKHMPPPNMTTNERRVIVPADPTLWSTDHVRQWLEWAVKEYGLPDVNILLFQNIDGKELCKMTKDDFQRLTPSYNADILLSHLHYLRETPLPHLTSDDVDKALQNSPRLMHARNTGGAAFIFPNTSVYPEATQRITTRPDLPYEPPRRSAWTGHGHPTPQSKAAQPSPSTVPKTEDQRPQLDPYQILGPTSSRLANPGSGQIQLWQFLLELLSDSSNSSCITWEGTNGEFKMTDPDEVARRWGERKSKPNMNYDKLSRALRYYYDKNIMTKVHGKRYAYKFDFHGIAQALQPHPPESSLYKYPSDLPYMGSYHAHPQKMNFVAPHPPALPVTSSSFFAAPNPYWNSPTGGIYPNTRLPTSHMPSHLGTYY
# Summary of the method: as §1
# ELF1 = ELF1 (Homo sapiens, UniProt P32519 1-619)
# Summary of the method: as §1
# EHF = target: T5, EHF (Homo sapiens, UniProt Q9NZC4 1-300)
# T5 sequence: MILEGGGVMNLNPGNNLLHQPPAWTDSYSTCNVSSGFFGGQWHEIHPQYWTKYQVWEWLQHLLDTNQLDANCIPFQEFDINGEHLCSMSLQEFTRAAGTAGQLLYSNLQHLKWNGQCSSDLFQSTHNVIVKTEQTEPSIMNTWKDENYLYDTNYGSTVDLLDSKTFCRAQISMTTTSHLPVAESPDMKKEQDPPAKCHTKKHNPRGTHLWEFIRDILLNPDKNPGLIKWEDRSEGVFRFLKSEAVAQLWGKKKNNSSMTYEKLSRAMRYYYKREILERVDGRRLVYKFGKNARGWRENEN
# Summary of the method: as §1
# SPI1 = SPI1 (Homo sapiens, UniProt P17947 1-270)
# Summary of the method: as §1
# SPIB = SPIB (Homo sapiens, UniProt Q01892 1-262)
# Summary of the method: as §1
# ELK3 = target: T6, ELK3 (Homo sapiens, UniProt P41970 1-407)
# T6 sequence: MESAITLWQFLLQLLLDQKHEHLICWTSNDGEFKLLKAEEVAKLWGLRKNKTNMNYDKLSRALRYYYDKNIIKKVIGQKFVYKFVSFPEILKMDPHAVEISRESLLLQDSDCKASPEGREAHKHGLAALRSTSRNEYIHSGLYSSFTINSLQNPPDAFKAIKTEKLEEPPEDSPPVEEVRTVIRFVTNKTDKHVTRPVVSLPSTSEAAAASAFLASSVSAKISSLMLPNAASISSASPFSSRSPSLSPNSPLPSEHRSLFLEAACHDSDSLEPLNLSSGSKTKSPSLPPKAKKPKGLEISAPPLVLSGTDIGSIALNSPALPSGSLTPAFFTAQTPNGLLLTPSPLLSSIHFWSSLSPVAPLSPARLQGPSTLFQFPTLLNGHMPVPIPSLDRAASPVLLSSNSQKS
# Summary of the method: as §1
# ELF1, sequence (P32519 whole entry): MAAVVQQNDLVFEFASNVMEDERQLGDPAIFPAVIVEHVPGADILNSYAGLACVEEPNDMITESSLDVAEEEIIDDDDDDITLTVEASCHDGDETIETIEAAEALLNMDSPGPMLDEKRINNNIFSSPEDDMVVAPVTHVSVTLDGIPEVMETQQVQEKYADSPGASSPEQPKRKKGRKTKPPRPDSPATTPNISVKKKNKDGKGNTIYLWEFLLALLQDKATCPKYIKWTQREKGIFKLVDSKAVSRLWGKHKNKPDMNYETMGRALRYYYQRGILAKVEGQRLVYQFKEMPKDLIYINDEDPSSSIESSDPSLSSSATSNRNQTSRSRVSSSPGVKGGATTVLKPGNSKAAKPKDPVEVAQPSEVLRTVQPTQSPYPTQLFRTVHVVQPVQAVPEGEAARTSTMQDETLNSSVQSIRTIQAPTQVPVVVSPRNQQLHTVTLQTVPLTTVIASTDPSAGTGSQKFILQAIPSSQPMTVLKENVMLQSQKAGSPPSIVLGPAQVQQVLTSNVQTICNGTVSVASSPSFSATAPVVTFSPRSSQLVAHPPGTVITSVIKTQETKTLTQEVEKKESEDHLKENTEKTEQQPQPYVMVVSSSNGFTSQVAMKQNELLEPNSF
# SPIB, sequence (Q01892 whole entry): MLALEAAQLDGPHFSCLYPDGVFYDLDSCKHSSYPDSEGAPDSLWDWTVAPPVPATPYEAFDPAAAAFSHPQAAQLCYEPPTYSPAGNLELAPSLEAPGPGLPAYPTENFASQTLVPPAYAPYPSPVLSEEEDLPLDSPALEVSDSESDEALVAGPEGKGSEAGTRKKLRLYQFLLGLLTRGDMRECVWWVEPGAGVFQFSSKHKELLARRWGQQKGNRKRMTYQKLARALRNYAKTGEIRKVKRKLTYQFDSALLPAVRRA
sequence,measurement,setting,value
TGATGG,binding signal,FLI1,"1.24 fold enrichment (6-mer frequency, TF over GST control)"
same,binding signal,ELK1,"1.27 fold enrichment (6-mer frequency, TF over GST control)"
same,binding signal,GABPA,"1.29 fold enrichment (6-mer frequency, TF over GST control)"
same,binding signal,ERG,"1.24 fold enrichment (6-mer frequency, TF over GST control)"
same,binding signal,ELF1,"1.24 fold enrichment (6-mer frequency, TF over GST control)"
same,binding signal,EHF,"1.31 fold enrichment (6-mer frequency, TF over GST control)"
same,binding signal,SPI1,"1.28 fold enrichment (6-mer frequency, TF over GST control)"
same,binding signal,SPIB,"1.39 fold enrichment (6-mer frequency, TF over GST control)"
same,binding signal,ELK3,"1.16 fold enrichment (6-mer frequency, TF over GST control)"
